# Source: the supplement of paper PMC11732987, “Enantioselective OTUD7B fragment discovery through chemoproteomics screening and high-throughput optimisation” (Communications Chemistry, 2025)
# A number with no mark means an inactive call.
# How the values were obtained:
# Experiment in all cases: log2 ratio of Biotin-Ahx-Ub-VS probe labelling (fragment/DMSO); higher = less target engagement (more negative = stronger competition), active = hit call of the paper (q ≤ 0.05, log2 ratio ≤ -1)
# Conditions in all cases: compound concentration: 200 uM; treatment time: 3 h
# OTUD6B = molecular target: T1, OTUD6B (UniProt Q8N6M0)
# T1 sequence (whole entry): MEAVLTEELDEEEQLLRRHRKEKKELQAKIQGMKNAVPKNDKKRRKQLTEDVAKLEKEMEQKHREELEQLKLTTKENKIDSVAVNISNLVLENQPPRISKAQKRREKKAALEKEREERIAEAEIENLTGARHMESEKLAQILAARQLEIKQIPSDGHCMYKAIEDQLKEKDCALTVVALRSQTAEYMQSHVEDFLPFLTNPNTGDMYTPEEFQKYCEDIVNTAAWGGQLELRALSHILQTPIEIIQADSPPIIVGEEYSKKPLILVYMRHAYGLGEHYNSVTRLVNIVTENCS
# Method in brief: (§1)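 The table lists average log2 ratios of fragment over vehicle, from an unpaired t-test on global-median-normalised Spectronaut label-free quantities. Proteins with ≥2 unique peptides were used. Samples were HEK293T lysate (495 µg) treated in triplicate with fragment at 200 µM or vehicle for 3 h, then with Biotin-Ahx-Ub-VS (0.5 µM final) for 1 h, with labelled DUBs NeutrAvidin-enriched and run by diaPASEF LC-MS/MS.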
# OTUD7B = molecular target: T2, OTUD7B (UniProt Q6GQQ9)
# T2 sequence (whole entry): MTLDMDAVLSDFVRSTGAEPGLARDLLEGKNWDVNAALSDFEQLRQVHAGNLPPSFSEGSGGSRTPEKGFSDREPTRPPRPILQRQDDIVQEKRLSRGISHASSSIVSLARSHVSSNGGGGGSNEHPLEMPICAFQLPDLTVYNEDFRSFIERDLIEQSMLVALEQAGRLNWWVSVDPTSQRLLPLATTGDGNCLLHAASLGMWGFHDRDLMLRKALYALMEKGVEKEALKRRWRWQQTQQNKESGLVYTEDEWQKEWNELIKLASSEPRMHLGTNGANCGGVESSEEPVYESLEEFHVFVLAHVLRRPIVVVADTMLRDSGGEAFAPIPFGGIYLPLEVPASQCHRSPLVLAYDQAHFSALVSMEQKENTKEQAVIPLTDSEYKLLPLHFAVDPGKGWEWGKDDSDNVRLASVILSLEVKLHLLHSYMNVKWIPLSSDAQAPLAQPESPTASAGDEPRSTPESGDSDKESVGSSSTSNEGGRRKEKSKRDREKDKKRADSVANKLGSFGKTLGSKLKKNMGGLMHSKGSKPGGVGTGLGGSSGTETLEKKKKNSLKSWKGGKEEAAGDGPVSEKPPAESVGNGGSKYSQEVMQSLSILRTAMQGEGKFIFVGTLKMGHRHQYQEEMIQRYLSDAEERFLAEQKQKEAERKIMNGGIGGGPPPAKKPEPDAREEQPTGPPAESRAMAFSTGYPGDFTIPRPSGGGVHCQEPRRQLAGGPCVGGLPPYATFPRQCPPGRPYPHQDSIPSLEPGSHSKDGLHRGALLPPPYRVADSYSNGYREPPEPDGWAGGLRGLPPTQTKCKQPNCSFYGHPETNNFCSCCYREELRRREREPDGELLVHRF
# Method in brief: as §1
# PRPF8 = PRPF8 (UniProt Q6P2Q9)
# Method in brief: as §1
# PSMD7 = molecular target: T3, PSMD7 (UniProt P51665)
# T3 sequence (whole entry): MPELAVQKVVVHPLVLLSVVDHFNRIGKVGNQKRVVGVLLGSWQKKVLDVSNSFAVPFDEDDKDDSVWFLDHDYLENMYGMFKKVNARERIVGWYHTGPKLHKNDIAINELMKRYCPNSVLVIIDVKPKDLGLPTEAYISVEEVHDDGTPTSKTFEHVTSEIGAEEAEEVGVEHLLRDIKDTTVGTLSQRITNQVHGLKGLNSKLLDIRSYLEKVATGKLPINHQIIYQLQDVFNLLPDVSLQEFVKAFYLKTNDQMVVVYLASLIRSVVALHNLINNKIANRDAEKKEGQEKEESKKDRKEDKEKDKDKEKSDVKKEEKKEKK
# Method in brief: as §1
# UCHL1 = UCHL1 (UniProt P09936)
# Method in brief: as §1
# UCHL3 = molecular target: T4, UCHL3 (UniProt P15374)
# T4 sequence (whole entry): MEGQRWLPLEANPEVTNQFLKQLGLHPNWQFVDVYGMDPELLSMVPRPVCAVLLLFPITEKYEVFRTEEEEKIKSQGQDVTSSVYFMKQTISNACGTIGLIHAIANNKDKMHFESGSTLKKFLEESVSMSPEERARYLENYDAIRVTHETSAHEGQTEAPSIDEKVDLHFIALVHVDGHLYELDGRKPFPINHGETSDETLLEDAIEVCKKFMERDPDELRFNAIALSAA
# Method in brief: as §1
# UCHL5 = molecular target: T5, UCHL5 (UniProt Q9Y5K5)
# T5 sequence (whole entry): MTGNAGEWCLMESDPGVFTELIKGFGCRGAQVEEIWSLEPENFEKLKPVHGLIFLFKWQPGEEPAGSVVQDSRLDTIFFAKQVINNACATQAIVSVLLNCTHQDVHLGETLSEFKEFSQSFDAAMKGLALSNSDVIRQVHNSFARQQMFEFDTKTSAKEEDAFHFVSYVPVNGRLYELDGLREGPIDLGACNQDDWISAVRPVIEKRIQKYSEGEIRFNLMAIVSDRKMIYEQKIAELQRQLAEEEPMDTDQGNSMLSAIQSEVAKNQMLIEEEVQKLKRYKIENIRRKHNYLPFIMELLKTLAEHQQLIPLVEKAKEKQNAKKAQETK
# Method in brief: as §1
# USP10 = USP10 (UniProt Q14694)
# Method in brief: as §1
# USP15 = molecular target: T6, USP15 (UniProt Q9Y4E8)
# T6 sequence (whole entry): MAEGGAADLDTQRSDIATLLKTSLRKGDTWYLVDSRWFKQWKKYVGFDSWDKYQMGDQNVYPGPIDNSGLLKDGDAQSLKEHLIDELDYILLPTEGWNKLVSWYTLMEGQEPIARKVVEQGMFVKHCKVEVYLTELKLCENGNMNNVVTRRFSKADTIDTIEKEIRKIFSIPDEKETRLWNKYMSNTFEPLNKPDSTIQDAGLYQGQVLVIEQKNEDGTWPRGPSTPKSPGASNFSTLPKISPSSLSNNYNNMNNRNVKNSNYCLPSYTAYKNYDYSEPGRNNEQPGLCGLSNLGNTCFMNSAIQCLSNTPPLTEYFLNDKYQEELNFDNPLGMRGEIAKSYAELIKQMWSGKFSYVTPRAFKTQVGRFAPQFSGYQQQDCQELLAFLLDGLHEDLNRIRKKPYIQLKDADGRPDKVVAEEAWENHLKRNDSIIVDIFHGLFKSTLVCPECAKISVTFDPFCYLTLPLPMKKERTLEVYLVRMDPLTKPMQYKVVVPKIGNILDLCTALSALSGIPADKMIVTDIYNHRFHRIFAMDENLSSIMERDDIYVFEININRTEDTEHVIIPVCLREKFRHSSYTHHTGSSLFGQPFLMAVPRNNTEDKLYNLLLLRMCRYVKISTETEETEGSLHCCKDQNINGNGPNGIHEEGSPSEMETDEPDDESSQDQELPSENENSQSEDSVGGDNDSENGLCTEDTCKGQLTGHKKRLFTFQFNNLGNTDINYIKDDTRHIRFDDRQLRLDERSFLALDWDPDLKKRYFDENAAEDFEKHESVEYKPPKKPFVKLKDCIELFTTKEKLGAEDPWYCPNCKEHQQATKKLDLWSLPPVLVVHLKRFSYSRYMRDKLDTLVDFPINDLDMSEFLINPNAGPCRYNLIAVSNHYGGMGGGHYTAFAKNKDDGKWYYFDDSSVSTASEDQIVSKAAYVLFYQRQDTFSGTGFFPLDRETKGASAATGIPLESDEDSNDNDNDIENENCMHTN
# Method in brief: as §1
# USP16 = USP16 (UniProt Q9Y5T5)
# Method in brief: as §1
# Chain of USP10 (Q14694 whole entry): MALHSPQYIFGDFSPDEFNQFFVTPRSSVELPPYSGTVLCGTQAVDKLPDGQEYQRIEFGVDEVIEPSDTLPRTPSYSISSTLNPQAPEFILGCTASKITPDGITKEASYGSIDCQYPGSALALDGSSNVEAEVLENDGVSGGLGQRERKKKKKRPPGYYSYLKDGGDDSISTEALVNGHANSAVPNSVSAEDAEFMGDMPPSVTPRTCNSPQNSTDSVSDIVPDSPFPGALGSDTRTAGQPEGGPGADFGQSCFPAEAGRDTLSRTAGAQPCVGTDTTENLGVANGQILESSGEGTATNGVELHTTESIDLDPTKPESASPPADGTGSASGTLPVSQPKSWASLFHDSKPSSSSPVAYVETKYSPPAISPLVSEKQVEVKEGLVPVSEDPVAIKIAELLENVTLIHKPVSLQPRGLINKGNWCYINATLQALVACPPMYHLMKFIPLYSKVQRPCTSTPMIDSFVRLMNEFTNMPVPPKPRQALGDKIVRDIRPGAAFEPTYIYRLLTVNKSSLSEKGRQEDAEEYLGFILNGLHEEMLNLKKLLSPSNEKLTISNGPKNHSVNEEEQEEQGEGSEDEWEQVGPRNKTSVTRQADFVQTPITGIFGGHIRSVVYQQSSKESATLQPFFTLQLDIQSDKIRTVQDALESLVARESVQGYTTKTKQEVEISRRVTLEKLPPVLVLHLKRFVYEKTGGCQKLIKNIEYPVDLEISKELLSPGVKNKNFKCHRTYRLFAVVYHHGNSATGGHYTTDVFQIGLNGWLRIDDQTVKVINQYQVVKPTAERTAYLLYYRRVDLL
# Chain of USP16 (Q9Y5T5 whole entry, looked up): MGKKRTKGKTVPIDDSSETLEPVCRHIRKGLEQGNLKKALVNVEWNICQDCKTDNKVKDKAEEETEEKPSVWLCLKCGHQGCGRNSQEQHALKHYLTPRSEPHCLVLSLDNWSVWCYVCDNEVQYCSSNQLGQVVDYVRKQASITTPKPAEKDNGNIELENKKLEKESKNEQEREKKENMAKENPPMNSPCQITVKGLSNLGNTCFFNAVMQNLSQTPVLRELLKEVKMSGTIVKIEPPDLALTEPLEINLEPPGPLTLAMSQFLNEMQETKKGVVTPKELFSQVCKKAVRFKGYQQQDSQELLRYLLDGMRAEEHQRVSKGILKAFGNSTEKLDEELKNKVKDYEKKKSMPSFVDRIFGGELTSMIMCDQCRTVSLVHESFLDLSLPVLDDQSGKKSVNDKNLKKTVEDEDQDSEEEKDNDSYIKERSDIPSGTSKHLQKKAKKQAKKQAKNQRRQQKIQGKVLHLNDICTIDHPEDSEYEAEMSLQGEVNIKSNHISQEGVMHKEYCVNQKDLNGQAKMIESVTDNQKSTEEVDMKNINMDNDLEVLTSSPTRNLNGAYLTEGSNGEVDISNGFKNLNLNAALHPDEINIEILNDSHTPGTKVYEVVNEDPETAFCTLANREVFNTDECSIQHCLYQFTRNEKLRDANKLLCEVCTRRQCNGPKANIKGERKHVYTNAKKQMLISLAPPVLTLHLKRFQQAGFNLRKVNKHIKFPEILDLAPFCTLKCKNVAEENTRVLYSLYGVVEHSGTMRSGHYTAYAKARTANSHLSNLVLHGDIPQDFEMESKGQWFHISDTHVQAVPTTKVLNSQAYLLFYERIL
# Chain of UCHL1 (P09936 whole entry, looked up): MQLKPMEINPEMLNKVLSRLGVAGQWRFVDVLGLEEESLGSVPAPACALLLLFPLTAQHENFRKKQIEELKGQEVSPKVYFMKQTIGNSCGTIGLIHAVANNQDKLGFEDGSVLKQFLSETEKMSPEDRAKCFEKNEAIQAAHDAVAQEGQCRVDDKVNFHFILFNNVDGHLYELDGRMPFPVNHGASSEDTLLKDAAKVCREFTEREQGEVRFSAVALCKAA
smiles,measurement,setting,value
Cl.Cn1cnc2cc(CNC(=O)CCl)ccc21,log2 ratio of Biotin-Ahx-Ub-VS probe labelling,OTUD6B,-0.108
same,log2 ratio of Biotin-Ahx-Ub-VS probe labelling,OTUD7B,-0.399
same,log2 ratio of Biotin-Ahx-Ub-VS probe labelling,PRPF8,0.126
same,log2 ratio of Biotin-Ahx-Ub-VS probe labelling,PSMD7,-0.0706
same,log2 ratio of Biotin-Ahx-Ub-VS probe labelling,UCHL1,-1.72 (active)
same,log2 ratio of Biotin-Ahx-Ub-VS probe labelling,UCHL3,0.249
same,log2 ratio of Biotin-Ahx-Ub-VS probe labelling,UCHL5,0.000192
same,log2 ratio of Biotin-Ahx-Ub-VS probe labelling,USP10,-0.194
same,log2 ratio of Biotin-Ahx-Ub-VS probe labelling,USP15,-0.333
same,log2 ratio of Biotin-Ahx-Ub-VS probe labelling,USP16,-0.459
